Source: PubChem
The list is not random: actives were taken first. Their share in the collection is about 8.1%.
KB-V1 cytotox: kills drug-selected multidrug resistant KB-V1 cells | KB-V1 MDR cells viability, CellTiter-Glo, 72 h | 400,000 compounds, 3.4% hits | AID 1347076 | Potency, µM (titrated, usually from 46.1 µM), most hits filed as cytotoxic; also: % is scaled to controls: 0 for no effect and ±100 for the full control effect; nearly all actives have a fitted effect of over 60% in size
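qHTS viability screen in drug-selected KB-V1 MDR cells: 72 h compound treatment at 37 degrees C, ATP luminescence end point.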
MCF10A rereplic: DNA re-replication induction in MCF 10a cells | MCF 10A DNA re-replication, Hoechst nuclear intensity, 48 h | Potency, µM (series often up to 46.1 µM), for the others: at the top dose activity, positive = re-replication, most hits filed as activators | 350,000 compounds, 2.9% hits | AID 624296; also: % of control where 0% means no effect; nearly all actives have a fitted effect of over 50% in size
KB-3-1 cytotox: KB-3-1 parental cell cytotoxicity | KB-3-1 viability, CellTiter-Glo ATP luminescence, 72 h | Potency, µM (doses to about 46.1 µM), usual class: cytotoxic | 400,000 compounds, 1.4% hits | AID 1347075; also: % is scaled to controls: 0 for no effect and ±100 for the full control effect; nearly all actives have a fitted effect of over 60% in size
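KB-3-1 cells, DMEM (no phenol red) + 10% FBS; compound by pin transfer, 72 h, 37 °C. Readout: CellTiter-Glo luminescence after 10 min. Data normalized, curve-fitted.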
ELG1 repair inh: blocks ELG1-dependent DNA repair in HEK293T cells | Potency, µM (series often up to 46.1 µM), inactives show at the top dose activity change, negative = inhibition, hits mostly inhibitors | AID 504467 | 330,000 compounds, 2.3% hits | HEK293T ELG1-luciferase reporter, luminescence, 16 h; DNA damage induced by 5-fluorouridine; also: % is scaled to controls: 0 for no effect and ±100 for the full control effect; nearly all actives have a fitted effect of over 55% in size
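Quantitative HTS, concentration-response format. 2,000 cells/well co-treated with 5-fluorouridine and compound, 16 hr in 5% CO2 at 37 °C; ONE-Glo luminescence read after 30 min.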
SW480 rerep: DNA re-replication induction in SW480 cells | SW480 DNA re-replication, Hoechst DNA content imaging, 48 h | Potency, µM (series often up to 46.1 µM), for inactives: top-dose re-replication activation, most hits filed as activators | 340,000 compounds, 1.8% hits | AID 624297; also: % of control where 0% means no effect; nearly all actives have a fitted effect of over 55% in size
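Treated cells incubate 48 hr (37 C, 5% CO2), are stained 40 min with Hoechst, and nuclear fluorescence is enumerated; a rise in nuclei with high DNA signal marks re-replication.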
An asterisk follows results filed as active; i = inactive; ? = inconclusive; . = no result shown; [ ] = another dose, or the depositor's remark. Calls follow the shape of the dose curve; as a rule, active = well fitted curve in the direction sought with a large enough effect; inconclusive = small, poorly fitted or top-dose-only effect, or another doubt; inactive = no such curve, though single readings can be large; an effect the other way counts as inactive or inconclusive. Potency is read from the fitted curve at half-maximal effect.

SMILES | KB-V1 cytotox | MCF10A rereplic | KB-3-1 cytotox | ELG1 repair inh | SW480 rerep
CC1(C(=O)Nc2ccc(F)c(Cl)c2)Cc2c(-c3ccccc3)ccnc2O1 (stereo not given) | ? | . | i | . | .
O=C(CSc1ncc2c(n1)-c1cc(Cl)ccc1N(Cc1ccccc1F)S2(=O)=O)Nc1cccc(C(F)(F)F)c1 | i | . | i | . | .
COc1nc(-c2ccccc2)ccc1-c1noc(C)n1 | ? | 13µM* | i | . | -1%
O=C(O)C1=C[C@@H](c2ccc(C(F)(F)F)cc2)C[C@@H](OCc2ccc(CO)cc2)O1 | 18µM* | 11% | i | 16% | -2%
O=C(CSc1nc(-c2ccccc2)c(-c2ccccc2)o1)Nc1nnc(-c2ccccc2)s1 | 7.3µM* | 0% | i | 10% | -10%
COc1ccc(OC)c(CCNC(=O)c2ccc3c(=O)[nH]c4c(C(=O)NC(C)C)sc(=S)n4c3c2)c1 | i | ? | i | 10µM* | -5%
COc1cccc(NC(=O)Cn2nc3c4ccccc4n(Cc4cccc(F)c4)cc-3c2=O)c1 | i | . | i | . | .
O=S1(=O)N=C(Sc2cccc3cccnc23)c2ccccc21 | ? | . | 9.2µM* | . | .
COc1ccc(-c2cc(C(F)(F)F)nc(SCC(=O)NCc3cccs3)n2)cc1 | 18µM* | 22% | i | ? | -7%
Cc1nc(N2CCN(c3ccccn3)CC2)c2c(C)c(C(=O)N3CCN(c4ccc(F)cc4)CC3)sc2n1 | i | ? | i | 23µM* | 1%
CCOc1ccccc1CNC(=O)C1CCN(S(=O)(=O)c2cccc3nonc23)CC1 | i | . | i | . | .
Cc1cc(C)c2c(CC(=O)Nc3ccc(S(=O)(=O)N4CCCCC4)cc3)coc2c1 | ? | . | i | . | .
Cc1nc(Nc2nc3c(c(=O)[nH]2)CCC3)nc2ccccc12 | ? | ? | 5.8µM* | . | -85%
Cc1c(-c2nnc(SCC(=O)Nc3ccc(Br)cc3)o2)nnn1-c1ccc(F)cc1 | i | . | i | . | .
c1ccc2c(N3CCOCC3)nc(-c3ccncc3)nc2c1 | 13µM* | 22% | ? | 6.5µM* | 7%
CCCn1nc(NC(=O)c2ccncc2)c2cc3ccccc3nc21 | i | 5% | i | ? | 1%
N#CCCn1cc(/C=N/O)c(-c2ccc(F)cc2)n1 | ? | -1% | i | -6% | 1%
Cc1cc(C)nc(Nc2ncc(O)n2-c2ccc(C)c(C)c2)n1 | 12µM* | 15% | i | -6% | -1%
COCCN1C(=O)/C(=C/c2ccc(Oc3ccc([N+](=O)[O-])cn3)c(OC)c2)SC1=Nc1ccccc1 | ? | 13% | ? | 2.6µM* | 1%
Cc1cc(Cl)ccc1OCC(=O)Nc1ccncc1 | ? | 16µM* | i | ? | -22%
COc1ccc(COCC(O)CN2CCN(S(=O)(=O)c3c(F)cccc3F)CC2)cc1OC (stereo not given) | 13µM* | 10% | i | . | ?
CC(C)Cn1c(N)c(C(=O)COC(=O)c2cc(C(F)(F)F)nc3c(C(F)(F)F)cccc23)c(=O)n(C)c1=O | . | 5% | . | 16% | -8%
COc1cccc(/C=C/c2nc3ccccc3nc2/C=C/c2cccc(OC)c2OC)c1OC | i | . | ? | . | .
Nc1ccccc1C(=O)NNC(=O)C(=O)/C=C(\O)c1ccccc1 | i | 0% | i | ? | 6%[9.22 µM]
O=C(Nc1ccc(F)c(F)c1)c1ccc(=O)n(Cc2ccc(F)cc2)c1 | i | . | i | . | .
SMILES | KB-V1 cytotox | MCF10A rereplic | KB-3-1 cytotox | ELG1 repair inh | SW480 rerep
COc1ccccc1[C@@H]1C(c2ccccc2)=NN(c2ccc(Br)cc2)[C@H]1C(=O)N1CCOC1=O | i | 3.3µM* | i | 2% | ?
CCN1CCc2c(sc(NC(=O)c3cc4ccccc4cc3OC)c2C(N)=O)C1 | i | 18µM* | ? | 1% | 12µM*
Cc1ccc(-c2nc3ccccn3c2Nc2ccccc2C)s1 | ? | . | i | . | .
COc1cccc(Nc2cc(-c3ccccc3)nc(C)n2)c1 | i | . | i | . | .
CCOC(=O)C1=C(COC(=O)/C=C/c2ccc(OC)cc2OC)NC(=O)NC1C (stereo not given) | 6.5µM* | 2% | i | ? | 2%
CCCCn1nc(C(=O)Nc2nc3c(s2)CCCC3)c2ccccc2c1=O | i | 14% | i | 15µM* | 0%
O=C(CS(=O)(=O)c1cccc2nsnc12)Nc1ccccc1Cl | i | . | i | . | .
O=C(Cn1cnc2cc([N+](=O)[O-])ccc2c1=O)Nc1ccccc1-c1ccccc1 | ? | 4% | i | ? | 11%
CC(C)SC1=NC(C)(C)C=C(/C=C/c2c(Cl)cccc2Cl)N1 | i | 18µM* | 15µM* | -21% | ?
CCc1ccc(/C=C2/SC(N3CCOCC3)=NC2=O)cc1 | i | -2% | i | 0% | -38%
O=C(NC1CC1)c1c(O)c2ccccc2[nH]c1=O | i | ? | ? | ? | -12%
Cc1cccc(Nc2nc(N3CCCC3)nc(N3CCCC3)n2)c1 | 9.2µM* | 21µM* | i | -11% | ?
COc1cc(/C=N\NC(=O)c2ccc(Cl)cc2)ccc1Oc1ccc([N+](=O)[O-])cn1 | i | -4% | i | ? | -8%
CCN(CC)CCCNC(=O)c1cc2nc(-c3ccccc3)cc(C(F)(F)F)n2n1 | i | 1µM* | i | -8% | -8%
CC(C)(C)c1ccc(S(=O)(=O)N2CCN(c3nc(-c4ccccc4)nc4ccccc34)CC2)cc1 | i | . | i | . | .
CC1(c2ccccc2)CC(C)(C)n2c(O)c(C3=NC(=S)NC3=O)c3cccc1c32 (stereo not given) | 12µM* | 8% | ? | 3% | 16%
CC(C)(C)OC(=O)N1CCC(c2c(C(=O)N3CCN(C(=O)c4ccco4)CC3)cnn2-c2ccc(Cl)cc2)CC1 | i | . | i | . | .
CCOC(=O)c1ccc(N2C(=O)c3n[nH]c(-c4ccco4)c3C2c2ccc([N+](=O)[O-])cc2)cc1 (stereo not given) | ? | ? | ? | 23µM* | ?
COc1cc(Cl)ccc1OCc1cc(C(=O)N2C[C@H]3CC[C@H]2C3)no1 | i | 1% | i | ? | -4%
O=C(CSc1n[nH]c(-c2ccncc2)n1)Nc1ccccc1 | i | -11% | i | -3% | -15%
CCCOc1ccc(CNC(=O)C(NS(=O)(=O)c2cccs2)C(C)C)cc1 (stereo not given) | i | . | i | . | .
Cc1ccc(N=C2NC(=O)/C(=C\c3ccsc3)S2)c(C)c1 | 18µM* | 18µM* | i | -27% | 3%
CCc1nc2c(OCC(=O)C(C)(C)C)cccn2c1N(C)C(=O)c1ccco1 | i | . | i | . | .
O=C1C2CC=CCC2C(=O)N1c1ccc(Cc2ccncc2)cc1 (stereo not given) | 16µM* | ? | ? | 0% | -8%
